# Assay results from paper PMC13494018.
# Unmarked numbers belong to inactive results. No rule for the calls is given here.
# B1: design_613_5efed0bc-64ba-423b-b3f9-a246574e49bb_1212_dldesign_0_cycle1_af2pred (protein)
# chain: SPVEVALAAAKATVKSAEKANVESAEKLAEVAKDLAEYAAKLGGEEAKKEAEKIKKEAEEAVKKQKERAAAA
# B2: design_613_5efed0bc-64ba-423b-b3f9-a246574e49bb_35_dldesign_0_cycle1_af2pred (protein)
# chain: DQARADALIAAVDAAVAAAEAALAEDPELGLAKGAEASALIVEALKASAELSPAERARLAAALNAATARLLKVQAAAREQLA
# B3: design_612_bdadb936-3f14-48ad-830f-718e38d81c30_1832_dldesign_0_cycle1_af2pred (protein)
# chain: MEKAKELVKKIKELARKIKELAERLKADPSTAEQDLKEVNEALSEALELQKKVAEIGSPEDAEEANKELGKAQRAALEAHRAAAELA
# B4: design_613_5efed0bc-64ba-423b-b3f9-a246574e49bb_1032_dldesign_0_cycle1_af2pred (protein)
# chain: AQAKADELEALGKEAEKKAKEAKNPEAAALYKGAAELMNAMAEAARQTPEFADQLYRMGKASYEALKTEAEKKEAAYKEKE
# B5: design_613_5efed0bc-64ba-423b-b3f9-a246574e49bb_896_dldesign_0_cycle1_af2pred (protein)
# chain: AQAEAARQAAVDALAKSGEAAVKAMKEDPERASKRASGAIANLRLLGDEETAEKVAKKLLEEAKKLGEEAYEIAKKEVEKAKENVEA
# B6: design_612_bdadb936-3f14-48ad-830f-718e38d81c30_1931_dldesign_0_cycle1_af2pred (protein)
# chain: SMEELEKKREEAEKGLEEIKELAKKAAEGAKDPATAAATMAEALEKLEEYKETIELAKEVGEELAEKVRAAVNELLANVARAGAVAAA
# B7: design_613_5efed0bc-64ba-423b-b3f9-a246574e49bb_1183_dldesign_0_cycle1_af2pred (protein)
# chain: AEAQKLLEEARKLKEKAFALSPLQVGESLRYASELRKLAEKAAEADPSLAPEAKALAEETSAHVAAKARAGIAAQAA
# B8: design_613_5efed0bc-64ba-423b-b3f9-a246574e49bb_898_dldesign_0_cycle1_af2pred (protein)
# chain: GEEEERLRREGERIVEEARRLAEEAVAAIKAAAPDVAKATAILIDYLKRIDELVKRAAPYPEAAAEVAELGNRASAQGIRYIMAAA
# B9: design_613_5efed0bc-64ba-423b-b3f9-a246574e49bb_1763_dldesign_0_cycle1_af2pred (protein)
# chain: LQELIENGETLEALGKSAAAAGFNATAKRLYQDAAEQYKKAAEKAKELGDEELAKEYEAKAKEAEAKAKEY
# B10: design_613_5efed0bc-64ba-423b-b3f9-a246574e49bb_341_dldesign_0_cycle1_af2pred (protein)
# chain: SEMIEKIKELGEEAKKIGKEGLAGTPEEMLKAAEKLRELMKEISRLAAEAMKESPEVEEIALAGGEALSIAAEEIAKLQAAAAAA
# B11: design_613_5efed0bc-64ba-423b-b3f9-a246574e49bb_395_dldesign_0_cycle1_af2pred (protein)
# chain: SKTAEDGIKFIKELTEIAKAAAAAGQPKSVVETIRKTLEHATKVFAAAAAEDNPEYAEKVKKAGEEALKEADKAIAA
# B12: design_613_5efed0bc-64ba-423b-b3f9-a246574e49bb_1398_dldesign_0_cycle1_af2pred (protein)
# chain: MEEVKEEMEKLLEKVKKAVAEDVGKGGEVLVEFVKKGAELAANSTPEAAAYARKKMKEAINIVLEATLAA
# B13: design_613_5efed0bc-64ba-423b-b3f9-a246574e49bb_1441_dldesign_0_cycle1_af2pred (protein)
# chain: SEAERLAEEARRVILSGTAEEGAAAAVAAARKALEAGNLEGANLVLYESALAFGEAQRRGTPEDRAILNRGLAEVSRITLELARAA
# B14: design_612_bdadb936-3f14-48ad-830f-718e38d81c30_2117_dldesign_0_cycle1_af2pred (protein)
# chain: EEERAAAVNAAMQAIIALQQAGQALEASGDPAAKAKGKEAYAKAGEYQKLLKEYNDDVEKVKEIAKDAAAAAAEYAAAVKKAQAA
# B15: design_613_5efed0bc-64ba-423b-b3f9-a246574e49bb_260_dldesign_0_cycle1_af2pred (protein)
# chain: AAAVGEGSKLVIEGIKALAEAAQRVAFDPEIQAKLMAQAAKATRALVQGAADPATALELAKKALEEAKKAVKEAEKVLA
# B16: design_613_5efed0bc-64ba-423b-b3f9-a246574e49bb_418_dldesign_0_cycle1_af2pred (protein)
# chain: AGAEAAAHLNAAFASLSKGLISTDPAEAQKYFDEAKAHLDKARALAAKDPAVAAEVQAAVDKITDLLEGGKAAR
# B17: design_612_bdadb936-3f14-48ad-830f-718e38d81c30_1747_dldesign_0_cycle1_af2pred (protein)
# chain: SAADVAAATQKALKKQAEKLLELAKEAAAKDKEEAKKYAKAAKKLAELMVLAGEQAGTGAEAKKEAEKIKKEVEKVVKEA
# B18: design_613_5efed0bc-64ba-423b-b3f9-a246574e49bb_1210_dldesign_0_cycle1_af2pred (protein)
# chain: AEKIEKLTKALELLLEALKHKDDIELARELAKKAAELLKEAGAEEAAKYAEAAAKATDKEEMTELLNKAAGKAAKAIIDAQKAAA
# B19: design_612_bdadb936-3f14-48ad-830f-718e38d81c30_1983_dldesign_0_cycle1_af2pred (protein)
# chain: EEKVREEAKEAIEKAKEAVEKLKEAAKADPRLAVAAKAATAALEKAKELLEENPESALKLAKTTLDLAEATLAAAA
# B20: design_613_5efed0bc-64ba-423b-b3f9-a246574e49bb_1180_dldesign_0_cycle1_af2pred (protein)
# chain: AEAEEKKRRAEAHVQAAEVYITAARSAMEAGLTDAALAHAKRAIEHAQKAIELGEPRGKELLAEAEAVLKEVKA
# B21: design_613_5efed0bc-64ba-423b-b3f9-a246574e49bb_1285_dldesign_0_cycle1_af2pred (protein)
# chain: GLKEELLKEVRKVKKEAEKNAKDLEKLNEYLAKALDIAKKAQEAGDKETIAEATKVANLAAKLALEVAKA
# B22: design_612_bdadb936-3f14-48ad-830f-718e38d81c30_1696_dldesign_0_cycle1_af2pred (protein)
# chain: SAEILAAQAKALELMKEAAKYNRKAGGKTAELALEAAKYATKAISYFATGEKKAEGEEEYKKAEEKLKEVKKKAA
# B23: design_612_bdadb936-3f14-48ad-830f-718e38d81c30_1961_dldesign_0_cycle1_af2pred (protein)
# chain: MERLEKIEKRIEEIEKVVEEAEKKVKEGTITGEDALRLNKALAEARRIAEEAAKLDPELAKRAQAVAERASRVLVEGNKLLVA
# B24: design_613_5efed0bc-64ba-423b-b3f9-a246574e49bb_304_dldesign_0_cycle1_af2pred (protein)
# chain: AEAAKAAAVALAAAMLALADALAKAGDFGTALAIATLGARIVDTVVGPEAGAAFQAQRDAVISSNARAAIAAA
# B25: design_612_bdadb936-3f14-48ad-830f-718e38d81c30_2254_dldesign_0_cycle1_af2pred (protein)
# chain: GAAEAEEAARREEAKKLAEEYLKKVEEAAKESTGKAVEVMVKGVKELLEIGDKETANALAQEATRIISAAVRA
# B26: design_613_5efed0bc-64ba-423b-b3f9-a246574e49bb_150_dldesign_0_cycle1_af2pred (protein)
# chain: GEKEKAVKEAKEAAEETEKVAKEAIKAAKAAGNEAAAKMAEALAKNAKKALEEAKKGTLEEAKKNLKYIESNLKNAKLILEGQ
# B27: design_612_bdadb936-3f14-48ad-830f-718e38d81c30_2140_dldesign_0_cycle1_af2pred (protein)
# chain: DAAAAALAAAHIAKLNAIAKEGIEAAKKGDPEANAEKAVAKINAAASAAVKEMTALGANGSYITQVLQAAAEAIKKVREAAKKAK
# B28: design_613_5efed0bc-64ba-423b-b3f9-a246574e49bb_1341_dldesign_0_cycle1_af2pred (protein)
# chain: AVAAAGAKGLAAAAKSVAEATIRLAEQVAKEDPSKAEQAKAIAEQAKAAAAAAAKAAEAGDTAAAQAQFQKLVALYQQVLDLAK
# B29: design_613_5efed0bc-64ba-423b-b3f9-a246574e49bb_1308_dldesign_0_cycle1_af2pred (protein)
# chain: AAAEKAKEAAKKAEELAKYAEEHKEELTPEELRKIGYELVKQGNTLLQAGGAAQAAAQKAFGYAAEVAELIRE
# B30: design_613_5efed0bc-64ba-423b-b3f9-a246574e49bb_1354_dldesign_0_cycle1_af2pred (protein)
# chain: GEALKEALRQKALEAANKALALTSQLWTKDPARAQPAIALIIQGLETGDPKYFFEAAEKVAADPEAAGAAKAAGEYMEKANKL
# B31: design_613_5efed0bc-64ba-423b-b3f9-a246574e49bb_992_dldesign_0_cycle1_af2pred (protein)
# chain: GERVEELRALVEEAARVSPELAALAQEALRLYLRGLALSANPATAARGEAAFAESERLAAEARARLAERLAAAAA
# B32: design_612_bdadb936-3f14-48ad-830f-718e38d81c30_1730_dldesign_0_cycle1_af2pred (protein)
# chain: AAAAAVAKVKAAKEKAKELLEEARKLAKEDPEKAGEVLNKALTYVSKVAAQAAKDGPEAAAAAAKVLGEVLDEVAEIEKLRKEIAA
# B33: design_613_5efed0bc-64ba-423b-b3f9-a246574e49bb_1256_dldesign_0_cycle1_af2pred (protein)
# chain: DKAVTSAILRKSLAHARRQLAAATTAEEAEAVAQTAQVLADAAKAAGDAATAAEAAALAAEARAKAAALRAAEEAAA
# B34: design_613_5efed0bc-64ba-423b-b3f9-a246574e49bb_1387_dldesign_0_cycle1_af2pred (protein)
# chain: AAAAAQAGQLAVQAAQGMIKKAKEILKRMPEVDPEKALASAKGVTDVAQALADQAIASPATAAQGKALKAEAKAVLAEAEKAAA
# B35: design_613_5efed0bc-64ba-423b-b3f9-a246574e49bb_1343_dldesign_0_cycle1_af2pred (protein)
# chain: LAEAAERTARAIERNALEAIKTLSPEEAKRAAELAVTMLEGLAIAAPEAAPVARGLAERVRAAEREYTSKKLAE
# B36: design_612_bdadb936-3f14-48ad-830f-718e38d81c30_2023_dldesign_0_cycle1_af2pred (protein)
# chain: AEAETLGSLARGAISFLRTAAAYLRRKAAAAADPATAATLNAYADRLEALAEAAAKAVEEGKYEEAVALAEEGVALALEGAAAAA
# B37: design_613_5efed0bc-64ba-423b-b3f9-a246574e49bb_1690_dldesign_0_cycle1_af2pred (protein)
# chain: AAALEVGRRTLAALERTAEAAIAAARATTPEEAAREMGRARAAAEQARLIGEGVPELAPRAEALAERVAAAAAALEAA
# B38: design_613_5efed0bc-64ba-423b-b3f9-a246574e49bb_1611_dldesign_0_cycle1_af2pred (protein)
# chain: DAAAKAKAKEAEAKGKELIAKAKAAAEAGDYDAANAYLQQAIKLGMEMASSGASQAEVDVGAKIVSAVVEAMEYMSAQRRARR
# Target: CD276, Q5ZPR3
# Sequence (Q5ZPR3 whole entry): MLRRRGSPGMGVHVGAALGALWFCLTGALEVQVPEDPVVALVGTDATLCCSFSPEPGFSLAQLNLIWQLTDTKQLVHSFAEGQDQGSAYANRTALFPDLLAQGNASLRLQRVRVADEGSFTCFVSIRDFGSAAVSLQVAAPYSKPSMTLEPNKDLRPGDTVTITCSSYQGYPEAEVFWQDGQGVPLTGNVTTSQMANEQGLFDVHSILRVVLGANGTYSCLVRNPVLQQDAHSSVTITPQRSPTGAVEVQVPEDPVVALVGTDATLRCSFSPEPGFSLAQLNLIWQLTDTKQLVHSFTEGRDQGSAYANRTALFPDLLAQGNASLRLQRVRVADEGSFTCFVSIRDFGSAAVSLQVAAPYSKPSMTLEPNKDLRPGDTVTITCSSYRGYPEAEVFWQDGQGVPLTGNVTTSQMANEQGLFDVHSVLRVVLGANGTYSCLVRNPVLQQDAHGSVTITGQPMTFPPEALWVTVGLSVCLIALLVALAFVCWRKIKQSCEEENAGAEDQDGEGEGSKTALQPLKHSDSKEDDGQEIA
row,Binder,binding in a display sort
1,B1,not found
2,B2,not found
3,B3,not found
4,B4,not found
5,B5,not found
6,B6,not found
7,B7,not found
8,B8,not found
9,B9,not found
10,B10,not found
11,B11,not found
12,B12,not found
13,B13,not found
14,B14,not found
15,B15,not found
16,B16,not found
17,B17,not found
18,B18,not found
19,B19,not found

row,Binder,binding in a display sort
1,B20,not found
2,B21,not found
3,B22,not found
4,B23,not found
5,B24,not found
6,B25,not found
7,B26,not found
8,B27,not found
9,B28,not found
10,B29,not found
11,B30,not found
12,B31,not found
13,B32,not found
14,B33,not found
15,B34,not found
16,B35,not found
17,B36,not found
18,B37,not found
19,B38,not found
